± gives the standard deviation of the averaged measurements.
These compounds were tested on HCC1569 (assay: cell number relative to DMSO (% of DMSO); higher = more cells (less growth inhibition / toxicity)). Conditions: concentration: 10 µM; 24 h.
How it was run: (§1)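 H1.0 nuclear intensity or cell number is expressed as percent of the plate control, with the median of replicates taken. HCC1569 and TDF cells were treated with compounds at 10 µM for 24 h at 37 °C, in triplicate, then fixed and immunostained for H1.0 with DAPI as a nuclear stain. HCC1569 values were smoothed to correct for positional effects.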
Compound `Cn1c(=O)c2c(ncn2C)n(C)c1=O` [Caffeine] has a cell number of 102 ± 2.6. With `CN(CCOc1ccc(NS(C)(=O)=O)cc1)CCc1ccc(NS(C)(=O)=O)cc1` [Dofetilide] the cell number was 98. With `CCCCCCCCCCCCCCCC(=O)OC(CC(=O)O)C[N+](C)(C)C.[Cl-]` (racemic) [Palmitoyl-DL-Carnitine chloride] the cell number was 94.9. Compound `CNC(C)C1CCC(N)C(OC2C(N)CC(N)C(OC3OCC(C)(O)C(NC)C3O)C2O)O1` (stereo not given) [Gentamycin] has a cell number of 100. `CCCCCC=CCC=CCCCCCCCC(N)=O` [Linoleamide] gave a cell number of 99.8.

These compounds were tested on TDF in the same assay as above. Conditions: concentration: 10 µM; 24 h.
How it was run: as §1
`O=C(CCc1ccc(O)cc1)c1c(O)cc(O)cc1OC1OC(CO)C(O)C(O)C1O` (stereo not given) [Phlorizine] gave a cell number of 99.3. In the case of `CN(C)CCCN1c2ccccc2Sc2ccc(Cl)cc21.Cl` [Chlorpromazine hydrochloride], the cell number is reported as 64.4. In the case of `CCCCCCCCCCCC=CCCCCC(=O)O` [6(Z)-Octadecenoic acid], the cell number is reported as 99.9. `COc1nc(C)nc(Cl)c1NC1=NCCN1.Cl` [Moxonidine hydrochloride] showed a cell number of 102. `Cc1cc(N)c2ccccc2[n+]1CCCCCCCCCC[n+]1c(C)cc(N)c2ccccc21.[Cl-].[Cl-]` [Dequalinium dichloride] was tested, and the cell number was 64.1. `O=C1CCC(N2C(=O)c3ccccc3C2=O)C(=O)N1` (racemic) gave a cell number of 108. Compound `O=C(CCl)c1c[nH]c2ccccc12` [2-chloro-1-(1H-indol-3-yl)ethanone] has a cell number of 55. `O=C(O)CCCC=CCC1C(O)CC(F)C1C=CC(O)C1Cc2ccccc2C1` (stereo not given) gave a cell number of 103. `CC(C)(C)NCC(O)c1cc(O)cc(O)c1.CC(C)(C)NCC(O)c1cc(O)cc(O)c1.O=S(=O)(O)O` (stereo not given) [Terbutaline hemisulfate] showed a cell number of 105. For `O=C1NC(=O)C(=Cc2ccc(-c3ccc(F)cc3O)o2)S1`, the cell number was 104. Compound `CCCCCCCCCCCCCCCCOCC(CO)OC(C)=O` (stereo not given) [1-Hexadecyl-2-O-acetyl-glycerol] has a cell number of 99.8. With `Br.CN1CCc2cc(O)c(O)cc2C1Cc1ccc(O)c(O)c1.O.O.O` (stereo not given) the cell number was 108. `COc1cc(C(=O)OC2CC3CCC2(C)C3(C)C)ccc1O` (stereo not given) [Tschimganine] was tested, and the cell number was 103. With `Br.Oc1ccc(C2CNCCc3c2cc(O)c(O)c3Cl)cc1` (stereo not given) [Fenoldopam bromide] the cell number was 100. `N=c1ccn2c(n1)OC1C(O)C(CO)OC12` (stereo not given) [Cyclocytidine] gave a cell number of 51.7. Compound `Cc1cc2c(OCC(CNC(C)(C)C)OC(=O)c3ccccc3)cccc2[nH]1` (stereo not given) [Bopindolol] has a cell number of 89.5. For `CC(C)Cn1cnc2c(N)nc3ccccc3c21` [Imiquimod], the cell number was 93.4. `CC1OC(n2cc(F)c(=O)[nH]c2=O)C(O)C1O` (stereo not given) [Doxifluridine] was tested, and the cell number was 107. `Cl.NCC1OC(C23CC4CC(CC(C4)C2)C3)Cc2c1ccc(O)c2O` (stereo not given) showed a cell number of 68.9. In the case of `CCC12CCCN3CCc4c(n(c5ccccc45)C(=O)C1)C32` (single isomer, unassigned; (-)) [(-)-Eburnamonine], the cell number is reported as 58.5. `CCCCCC=CCC=CCC=CCC=CCCCC(=O)OC(COCCCCCCCCCCCCCCCC)COP(=O)([O-])OCC[N+](C)(C)C` (stereo not given) [Arachidonyl-PAF] showed a cell number of 100. In the case of `Cc1coc2c1C(=O)C(=O)c1c-2ccc2c1CCCC2(C)C` [Tanshinone IIA], the cell number is reported as 45.7 ± 6. `CC1(NCC(O)COc2cccc3[nH]ccc23)CCC(C(C)(C)NC(=O)CBr)CC1` (stereo not given) [Pindobind-5HT1A] showed a cell number of 10.4. With `CC[N+](C)(C)c1cccc(O)c1.[Cl-]` [Edrophonium chloride] the cell number was 113. `CCCNCC(O)COc1ccccc1C(=O)CCc1ccccc1` (stereo not given) [Propafenone] gave a cell number of 101. In the case of `C[N+](C)(C)CCOC(=O)CCC(=O)OCC[N+](C)(C)C.[Cl-].[Cl-]` [Succinylcholine chloride], the cell number is reported as 113. `CC(N=C(NC#N)Nc1ccncc1)C(C)(C)C` (stereo not given) [Pinacidil] gave a cell number of 107 ± 6.8. `N[C@@H](COP(=O)(O)O)C(=O)O` [O-Phospho-L-serine] showed a cell number of 101. In the case of `CSc1ccc(C(=O)c2[nH]c(=O)[nH]c2C)cc1` [Enoximone], the cell number is reported as 109. Work on `O=C(c1ccc(C(=O)N2CCC(N3CCCC3)CC2)c(Nc2ccccc2)c1)N1CCC(N2CCCC2)CC1` yielded a cell number of 104. `CN=C(NC#N)Nc1ccc(C2=NNC(=O)CC2C)cc1` (stereo not given) [Siguazodan] was tested, and the cell number was 104. `O=c1[nH]c(=O)n(C2CC(O)C(CO)O2)cc1Br` (stereo not given) [5-Bromo-2'-deoxyuridine] showed a cell number of 106. `COc1cc2ncc(-c3ccccc3)nc2cc1OC` [Tyrphostin AG 1296] was tested, and the cell number was 106. `CCOc1nc2cccc(C(=O)O)c2n1Cc1ccc(-c2ccccc2-c2nn[nH]n2)cc1` [Candesartan] gave a cell number of 97.2. `C=Cc1c(C)c2cc3[nH]c(cc4nc(cc5nc(cc1[nH]2)C(C)=C5CCC(=O)O)C(CCC(=O)O)=C4C)c(C)c3C=C` [Protoporphyrin IX disodium] showed a cell number of 86.7. With `Cn1c(=O)c2c(ncn2C)n(C)c1=O` [Caffeine] the cell number was 102 ± 7.9. `CN(CCOc1ccc(NS(C)(=O)=O)cc1)CCc1ccc(NS(C)(=O)=O)cc1` [Dofetilide] showed a cell number of 121. `CCCCCCCCCCCCCCCC(=O)OC(CC(=O)O)C[N+](C)(C)C.[Cl-]` (racemic) [Palmitoyl-DL-Carnitine chloride] was tested, and the cell number was 101. `CNC(C)C1CCC(N)C(OC2C(N)CC(N)C(OC3OCC(C)(O)C(NC)C3O)C2O)O1` (stereo not given) [Gentamycin] gave a cell number of 95.4. Compound `CCCCCC=CCC=CCCCCCCCC(N)=O` [Linoleamide] has a cell number of 94.8.
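Also: TDF denotes transformed human dermal fibroblasts of mesenchymal origin.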
